Screens (PubChem)
Most compounds without a hit are left out; they make up all but 2.2% or so of the library.
Shn3 inh set2: Schnurri-3 reporter inhibition in Clone20 osteoblasts; Clone20 osteoblast Shn3 3'UTR firefly luciferase, 24 h; inhibition, % at 12.5 µM; hit rate 0.52% among 360,000; AID 588674;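 active = mean inhibition of at least 75% with every replicate also reaching 75%; inconclusive = mean inhibition at least 75% but some replicate below; inactive = mean inhibition below 75%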;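 also: 0% = median of neutral control wells and 100% = pilot-screen positive control compound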
PfHsp90 set2: growth inhibition of yeast expressing Plasmodium Hsp90. S. cerevisiae expressing PfHsp90, BacTiter-Glo ATP, 48 h; yeast lacking PDR1 and PDR3 efflux regulators. inhibition, % at 9.4 µM. hit rate 0.32% among 310,000;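 active = every replicate shows inhibition above about 80%, whatever the replicate mean, limit read from the data; inconclusive = mean inhibition reaches the set limit but some replicate falls short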;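 also: 0% = DMSO neutral controls and 100% = 20 µM radicicol positive controls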
CSC inhib: cancer stem cell inhibition. inhibition, % at 7.5 µM. hit rate 1.1% among 300,000. cancer stem cell-like cells viability, luminescence; in the data active = inhibition above about 75%; inconclusive = no clear call, values can overlap the other calls; tested in HMLE shEcad cells
Calb FLC: affects C. albicans growth with fluconazole; C. albicans CaCi-2 (fluconazole-resistant clinical isolate) + fluconazole, Alamar Blue growth, 48 h; growth inhibition, % (concentration not given with the values); hit rate 0.57% among 300,000; AID 1979;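 active = growth inhibition above about 58% in most replicates, limit read from the data, passing the limit was not always enough; inconclusive = exactly half the replicates above a set limit; inactive = most replicates below a set limit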;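 also: all wells also contain fluconazole at 8 µg/ml as a sub-toxic cotreatment; 0% = median of DMSO wells and 100% = median of geldanamycin control wells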
Beta apoptosis: blocks beta cell apoptosis; protection from apoptosis, % (test concentration not listed); hit rate 0.8% among 300,000; INS-1E cytokine-induced death, ATP luminescence, 48 h; percent of positive-control rescue, neutral wells zero;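 active = Every replicate reaches about 75%, or at least half do and their mean reaches it too, limit read from the data; inconclusive = At least half of replicates reach the limit but their mean does not; inactive = Under half of replicates reach the limit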;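 also: 0% = cytokine-treated negative control wells and 100% = positive control rescue; higher means more ATP so stronger rescue from cytokine killing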
* = called active by the depositor; ? = inconclusive; · = not tested or not shown; + = active, no number.

SMILES	Shn3 inh set2	PfHsp90 set2	CSC inhib	Calb FLC	Beta apoptosis
C[C@H](NC(=O)c1ncn2c1C(=O)N(C)CC2)C(=O)OC(C)(C)C	7	·	·	·	·
O=[N+]([O-])c1cc(/C=N/O)ccc1Oc1ccccc1Cl	-37	106*	-4	12	-4
COc1cccc(CNC(=O)CCS(=O)(=O)Cc2ccc(C)cc2)c1	6	-12	-2	-3	0
C#CCOCCOCCOCCNc1nc(N2CCN(C(=O)CCCCCCCCCCNC(=O)[C@H](CCC(=O)O)n3cc(CCCCCN)nn3)CC2)nc(N2CCN(C(=O)CCCCCCCCCCNC(=O)[C@@H]([C@H](C)O)n3cc(C)nn3)CC2)n1	14	-16	10	·	-4
NS(=O)(=O)c1ccc(CCNCc2cc(Br)ccc2OCc2ccccc2F)cc1	86*	-7	-6	-14	49
O=C(c1ccco1)N1N=C(c2ccc(Br)cc2)CC1c1ccco1 (configuration not stated)	4	-2	23	·	?
COc1ccccc1N1CCN(CCCN=C2CC(=O)N(C)C(=O)N2C)CC1	-6	-6	·	·	·
Cn1cnc2c1c(=O)n(Cc1cccc(Cl)c1)c(=O)n2C	11	21	-5	3	-3
CSc1nc(N2CCN(Cc3ccc4c(c3)OCO4)CC2)c2ccccc2n1	86*	-6	17	-9	3
Oc1ccc(Nc2nc(-c3ccc4ccccc4c3)cs2)cc1	63	-36	134*	12	84*
Cc1cc(=O)[nH]c(SCC(=O)O)c1C#N	-3	9	-12	9	2
CCCCNC(=O)[C@@H]1CC=C[C@@H]2CCN(Cc3ccc(Cl)c(Cl)c3)C(=O)[C@@H]21	-12	·	7	-1	-6
CN(c1ccccc1)c1nc(N2CCCC2)nc(-n2ccnc2)n1	-3	-11	19	-25	2
CCOC(=O)C(=NC(C)CC)NNc1cccc(C(F)(F)F)c1 (configuration not stated)	-1	-24	23	-5	-6
COc1cc(OC)cc(C(=O)NC2CCN(Cc3nnnn3Cc3ccc(F)cc3)CC2)c1	8	-6	-11	116*	-3
C=CCn1c2ccccc2c(=O)c2cc(C#Cc3ccccn3)ccc21	-111	-1	76*	·	8
O=C(O)C1=C(C(=O)O)C2C=CC1C2	13	13	·	·	·
Cc1cc(Br)ccc1NC(=O)CNC(=O)Cn1ncc(Cl)c(Cl)c1=O	58	-37	83*	-8	-59
CCc1nnc(NC(=O)CN2CCN(c3nc(-c4ccccc4)cs3)CC2)s1	-3	3	-7	90*	3
CS(=O)(=O)c1ccc(Sc2nc3ccccc3[nH]2)c([N+](=O)[O-])c1	-1	17	6	6	-12
CN(CC(=O)Nc1ccc(F)cc1)C(=O)CSc1nnc(Cc2ccccc2)o1	4	10	-13	·	-5
CCC(C)C(=O)Nc1ccc(S(=O)(=O)N2CCCC2)cc1 (configuration not stated)	9	-1	52	-1	-25
Clc1ccc(OCc2nc(-c3ccccn3)no2)c(Br)c1	-12	10	59	-2	6
COc1cc(/C=C/C(=O)c2ccc(NS(=O)(=O)c3ccc(C)cc3)cc2)cc(OC)c1O	12	-9	80*	1	-19
O=C(Nc1cccc(Cl)c1)Nc1nccs1	-13	-19	27	80*	-5
SMILES	Shn3 inh set2	PfHsp90 set2	CSC inhib	Calb FLC	Beta apoptosis
O=S(=O)(/N=C(/Nc1ccc(Cl)cc1Cl)c1ccccc1)c1cccs1	-1	0	-12	33	2
COc1ccc(-c2cc([C@H]3[C@@H]4C=CCC[C@@]4(C)C(=O)N3Cc3ccccc3)ccc2F)cc1	3	-23	122*	-10	-3
CCSc1nsc(NC(=O)Nc2cccc(F)c2)n1	43	-5	93*	-7	·
Cc1cc(C)c2nc(NNC(=O)c3ccc(S(=O)(=O)N4CCc5ccccc5C4)cc3)sc2c1	93*	45	104*	0	87*
CCSc1nc(-c2ccccc2)nc(C(Cl)Cl)n1	23	-3	100*	-33	94*
CCOC(=O)CNc1nc(Cl)nc(Nc2ccc(C)cc2)n1	·	-40	-11	7	-5
N/C(=N\N=C/c1ccc(F)cc1)N/N=C\c1ccc(F)cc1	14	5	77*	-7	8
COc1ccccc1-c1cnc(C(O)c2cccc(F)c2)[nH]1 (configuration not stated)	-11	·	·	·	·
COc1ccc(C(=O)c2cc([N+](=O)[O-])ccc2N2CCOCC2)cc1	-1	20	40	-8	13
O=C(NCc1nc2ccccc2[nH]1)c1ccc(Cl)c(S(=O)(=O)N2CCCC2)c1	-8	3	-17	2	-1
O=C(CCC1CCCN(C2C3CC4CC(C3)CC2C4)C1)NCc1ccc(F)c(F)c1 (configuration not stated)	-7	-1	19	-21	2
Cc1ccc2nc(NCC(=O)O)nc(-c3ccccc3)c2c1	25	-16	6	14	3
O=C(NNC(=O)c1cc(-c2ccc(Cl)cc2)nc2ccccc12)c1csc(N2CCOCC2)n1	6	·	31	82*	9
Cc1c(Cl)c([N+](=O)[O-])nn1CCCC(=O)NC1CCCCC1	17	2	-8	4	3
Cc1ccc(C)c(N2CCN(S(=O)(=O)c3ccc4[nH]c(=O)ccc4c3)CC2)c1	94*	-19	1	2	6
CC1=NN(c2nc(-c3ccc(C)cc3)cs2)C(=O)C1N=Nc1cccc(O)c1 (configuration not stated)	27	-6	-16	46	4
CCCOCc1ccc(O)c2ncccc12	57	-8	32	90*	107*
COC(=O)c1c(NC(=O)CSc2nnc(C)c(=O)[nH]2)sc(C)c1C	-4	-71	6	1	·
COc1c(Cl)cnn(-c2ccc(C)cc2)c1=O	-10	-38	3	-3	-5
CCCCCCCCCCCCN1[C@@H](CC(=O)OC)c2cc(F)ccc2S1(=O)=O	6	·	6	1	7
COc1cc(NC(=S)N2CCN(S(=O)(=O)c3ccccc3)CC2)cc(OC)c1	16	-9	-3	122*	1
CN(C)c1nc(-c2ccccn2)nnc1-c1ccccc1	93*	34	-9	-2	5
c1cnc(Sc2ccc3nnnn3n2)nc1	-14	·	-2	14	-7
O=C(Nc1nnc(-c2ccco2)o1)c1ccc(Cl)cc1	-1	-9	47	102*	2
CC1CCC(C(C)C)C(OC(=O)C[n+]2cc(-c3ccc(Cl)cc3)n3c2CCC3)C1 (configuration not stated)	16	-19	13	-3	5
SMILES	Shn3 inh set2	PfHsp90 set2	CSC inhib	Calb FLC	Beta apoptosis
NS(=O)(=O)c1ccc(N/N=C/c2cn(-c3ccccc3)nc2-c2cccs2)c([N+](=O)[O-])c1	73	·	96*	-7	108*
COc1ccccc1OCc1cc(C(=O)N2CCN(C)C(c3ccccc3)C2)no1 (configuration not stated)	-115	107*	13	-5	3
COc1cc(C#Cc2c(-c3cncn3C)n(C)c3ccc(-c4ccc(OC)nc4)cc23)cc(OC)c1	94*	+	84*	·	18
COc1ccccc1N(O)C1CC(=O)N(c2ccc(F)cc2)C1=O (configuration not stated)	95*	·	-4	?	-1
O=C(Nc1nccs1)c1ccc(COc2ccc(F)cc2)o1	-31	-7	26	6	1
COc1ccccc1N1CCN(c2ncc(C(=O)N3CCN(c4cccc(Cl)c4)CC3)c3ccccc23)CC1	93*	0	20	4	89*
